Reference: PubChem BioAssay (NCATS)
Values joined by “and” are separate entries in the source; they are usually repeats but may differ in a detail not shown here. Identical values can stand only once. Results filed as inconclusive are left out. Active and inactive are the calls of the source. Unless noted, calls come from the whole dose curve; as a rule, active = well fitted curve in the direction sought with a large enough effect; inconclusive = small, poorly fitted or top-dose-only effect, or another doubt; inactive = no such curve, though single readings can be large; an effect the other way counts as inactive or inconclusive.

Key:
[1] = system: Zika virus NS2B-NS3 protease (linked construct); assay: Primary screen NINDS Rhodamine qHTS for Zika virus inhibitors (AID 1347160); note: nearly all actives have a fitted effect of over 55% in size
Summary of the method: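 Rhodamine110-peptide cleavage (1.5 µM substrate) by 25 nM linked NS2B-NS3 enzyme at pH 8.0 (Tris, Tween 20), after 15 min RT preincubation with compounds; 15-min fluorescence change normalized to controls and Hill-fitted.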

[2] = molecular target: Calcium and integrin-binding protein 1 (Homo sapiens) (UniProt Q99828); assay: Primary qHTS for Identification of Calcium Integrin Binding Protein 1 (CIB1) Competitor (AID 1508620);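 note: GST tagged CIB1 binding a fluorescein labelled alphaIIb integrin peptide tracer; top concentration of the series differs between compounds; % is set by controls: 0 for no effect and ±100 for the full control effect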
Summary of the method: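 Fluorescence polarization competition: GST-tagged CIB1 (1 uM final) preincubated with compound 15 min at room temperature, then FITC-labelled alphaIIb peptide (100 nM final) added. After 15 min at room temperature, polarization read at Ex 480/Em 540.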

[3] = Primary qHTS for inhibitors of nuclear receptor binding SET domain protein 2 (NSD2) in an isogenic RCH-ACV NSD2 p.E1099K mutant (9B) (AID 1645876); note: nearly all actives have a fitted effect of over 70% in size; note: potency is the fitted concentration of half-maximal effect
[4] = Primary qHTS for inhibitors of nuclear receptor binding SET domain protein 2 (NSD2) in an RCH-ACV wild type WT cells (2C) (AID 1645877); note: potency is the fitted concentration of half-maximal effect; nearly all actives have a fitted effect of over 70% in size
[5] = molecular target: Glutathione peroxidase 1 (Homo sapiens) (UniProt P07203); assay: Primary qHTS Assay for Inhibitors of Recombinant Selenoprotein Glutathione Peroxidase 1 (GPX1) (AID 1845191); note: nearly all actives have a fitted effect of over 65% in size
Summary of the method: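 GR-coupled readout: NADPH consumption tracked by fluorescence, ex 340/em 450 nm, at t=0 and after 15 min at RT. Final mix 10 nM GPX1, 1 mM GSH, 0.5 mM CHP, 0.5 mM NADPH, 100 nM GR, 0.01% BSA, following 30 min enzyme–compound preincubation.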

[6] = molecular target: Phospholipid hydroperoxide glutathione peroxidase GPX4 (Homo sapiens) (UniProt P36969); assay: Primary qHTS Assay for Inhibitors of Recombinant Selenoprotein Glutathione Peroxidase 4 (GPX4) (AID 1845192); settings: outcome: dose series up to 50 µM unless noted; note: nearly all actives have a fitted effect of over 65% in size
Summary of the method: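 Steps: GPX4 plus compound, 30 min RT; add GR/GSH/NADPH master mix; start with cumene hydroperoxide; read 340/450 nm fluorescence at 0 and 15 min. Finals were 200 nM GPX4, 1 mM GSH, 0.5 mM CHP, 0.5 mM NADPH, 100 nM GR.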

[7] = molecular target: Luciferin 4-monooxygenase (Photinus pyralis) (UniProt P08659); assay: Primary firefly luciferase (FLuc) qHTS assay for identification of artifact compounds. (AID 1845220); note: nearly all actives have a fitted effect of over 60% in size
Summary of the method: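 Enzymatic FLuc inhibition assay: compounds pre-exposed to luciferin/ATP (10 uM each) for 15 min, then purified P. pyralis enzyme at 10 nM added. Read-out: luminescence at 5 min.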

[8] = system: Nanoluciferase (engineered Oplophorus gracilirostris luciferase); assay: Primary Nanoluciferase (NLuc) qHTS assay for identification of artifact compounds. (AID 1845222);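 note: NLuc secreted into diluted conditioned medium of S16 cells; 0% = DMSO and -100% = no enzyme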
Summary of the method: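 S16 cell supernatant NLuc, 1:55; cpds qHTS; 15 min RT dark; Nano-Glo substrate 1:100, 5 min; luminescence; Hill fit of % inhibition.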

[9] = Primary redox qHTS assay for identification of artifact compounds. (AID 1845223);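 note: 0% = DMSO and 100% = reference compound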
Summary of the method: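 Redox-cycling detection via DTT (250 uM final) oxidation coupled to Amplex Red (25 uM)/HRP (250 mU/mL) in HBSS. 15 min preincubation plus 30 min after DTT, room temperature. Ex/Em 525/598 nm; 4-parameter Hill fit against DMSO and 10 uM DA3003.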

Es-2 = assay: Primary qHTS to identify gynecologic anti-cancer compounds using libraries of approved drugs and bioactive compounds (AID 1345084); settings: Gynecologic cancer cell panel viability, ATPlite luminescence, 48 h; series mostly up to 57.5 µM; note: nearly all actives have a fitted effect of over 55% in size; note: potency is the fitted concentration of half-maximal effect
Summary of the method: (§1)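 Cells, 1,000 per well, plated 16 h, then exposed 48 h at 37 C to compounds. Viability by ATPlite luminescence after 15 min at room temperature.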

HeLa = assay: as above; settings: Gynecologic cancer cell panel viability, ATPlite luminescence, 48 h; series mostly up to 57.5 µM
Summary of the method: as §1

JEG-3 = assay: as above; settings: Gynecologic cancer cell panel viability, ATPlite luminescence, 48 h; series mostly up to 57.5 µM
Summary of the method: as §1

OV90 = assay: as above; settings: Gynecologic cancer cell panel viability, ATPlite luminescence, 48 h; series mostly up to 57.5 µM
Summary of the method: as §1

Tov-21-G = assay: as above; settings: Gynecologic cancer cell panel viability, ATPlite luminescence, 48 h; series mostly up to 57.5 µM
Summary of the method: as §1

[10] = Primary fluorescence-based thiol-reactive (MSTI) qHTS assay for identification of artifact compounds. (AID 1845221);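 note: thiol-reactive compounds lower the probe fluorescence signal; nearly all actives have a fitted effect of over 65% in size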
Summary of the method: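 MSTI probe at 4 uM final in 2% DMSO/PBS pH 7.4; compounds, 1 h at room temperature in dark. Fluorescence Ex/Em 525/598 nm, normalised to Acetyl-MSTI and MSTI, fitted to 4-parameter Hill.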

[11] = qHTS drug screen for cell cycle checkpoint inhibitors in PARPi-resistant BRCA-mutant ovarian cancer cell lines. (AID 1963452; calls by dose curve); settings: PEO1/OlaR viability, CellTiter-Glo luminescence, 96 h, stronger effect = lower value
Summary of the method: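 PEO1, PEO4 and PEO1/OlaR ovarian cancer cells, 600 per well, exposed 96 h at 37C to a dilution series. Viability read by CellTiter-Glo luminescence, normalized to DMSO and empty wells; activity summarized as Z-AUC.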

C33A = assay: Primary qHTS to identify gynecologic anti-cancer compounds using libraries of approved drugs and bioactive compounds (AID 1345084); settings: Gynecologic cancer cell panel viability, ATPlite luminescence, 48 h; series mostly up to 57.5 µM; note: nearly all actives have a fitted effect of over 55% in size; note: potency is the fitted concentration of half-maximal effect
Summary of the method: as §1

CASKI = assay: as above; settings: Gynecologic cancer cell panel viability, ATPlite luminescence, 48 h; series mostly up to 57.5 µM
Summary of the method: as §1

Hek293T = assay: as above; settings: Gynecologic cancer cell panel viability, ATPlite luminescence, 48 h, control line for the selectivity index; series mostly up to 57.5 µM
Summary of the method: as §1

Tov112D = assay: as above; settings: Gynecologic cancer cell panel viability, ATPlite luminescence, 48 h; series mostly up to 57.5 µM
Summary of the method: as §1

[12] = measured here: PEO1 parental Z-AUC

Phospholipid hydroperoxide glutathione peroxidase GPX4 (Homo sapiens), sequence (P36969 whole entry, looked up): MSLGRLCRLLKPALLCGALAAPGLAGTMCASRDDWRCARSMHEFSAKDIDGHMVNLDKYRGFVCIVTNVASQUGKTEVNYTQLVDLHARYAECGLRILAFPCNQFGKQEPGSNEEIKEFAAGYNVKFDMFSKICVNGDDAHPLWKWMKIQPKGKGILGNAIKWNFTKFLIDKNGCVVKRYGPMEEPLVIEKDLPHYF
Calcium and integrin-binding protein 1 (Homo sapiens), sequence (Q99828 whole entry, looked up): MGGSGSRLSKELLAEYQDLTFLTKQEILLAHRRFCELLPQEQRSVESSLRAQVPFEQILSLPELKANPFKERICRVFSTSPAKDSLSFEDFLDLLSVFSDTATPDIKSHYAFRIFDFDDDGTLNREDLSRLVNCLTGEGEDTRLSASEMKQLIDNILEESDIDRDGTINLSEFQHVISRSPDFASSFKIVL
Glutathione peroxidase 1 (Homo sapiens), sequence (P07203 whole entry, looked up): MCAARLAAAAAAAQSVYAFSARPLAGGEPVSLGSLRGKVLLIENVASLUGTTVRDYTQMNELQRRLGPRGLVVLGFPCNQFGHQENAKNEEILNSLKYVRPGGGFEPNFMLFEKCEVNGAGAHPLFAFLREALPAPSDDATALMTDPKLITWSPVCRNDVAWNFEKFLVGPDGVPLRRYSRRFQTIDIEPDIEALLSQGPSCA

O=C1c2c(O[C@@H]3O[C@H](CO)[C@@H](O)[C@H](O)[C@H]3O)cc(O)cc2OC1(O)Cc1ccc(O)cc1 (stereo not given in full)
active: Potency [3] 7.96 µM | Potency [4] 4.47 µM
inactive: Potency [1] | outcome [2] | Potency [5] | Potency [6] | Potency [7] | Potency [8] | Potency [9] | Potency (Es-2) | Potency (HeLa) | Potency (JEG-3) | Potency (OV90) | Potency (Tov-21-G)

COc1cc2ncnc(Oc3cccc(NC(=O)Nc4cc(C(C)(C)C(F)(F)F)on4)c3)c2cc1OC
inactive: Potency [1] | outcome [2] | Potency [5] | Potency [6] | Potency [7] | Potency [10] | Potency [8] | Potency [9] | Z-AUC [11] 0.198 | Potency (C33A) | Potency (CASKI) | Potency (Es-2) | Potency (HeLa) | Potency (Hek293T) | Potency (JEG-3) | Potency (OV90) | Potency (Tov-21-G) | Potency (Tov112D)
0.555: Z-AUC ([11]; measured here: PEO4 Z-AUC)
0.387: Z-AUC [11, 12]

CC1OC2OC3C(OCC(O)C3O)OC(=O)C34CCC(C)(C)CC3C3=CCC5C6(C)CC(O)C(OC7OC(CO)C(O)C(O)C7OC7OCC(OC(=O)CC(C)(O)CC(=O)OC1C(OC1OCC(O)C(O)C1O)C2O)C(O)C7O)C(C)(CO)C6CCC5(C)C3(C)CC4O (stereo not given)
inactive: Potency [1] | outcome [2] | Potency [5] | Potency [6] | Potency [7] | Potency [10] | Potency [8] | Potency (JEG-3)
active: Potency [3] 2.52 µM | Potency (OV90) 10 µM

C=C1CC[C@@H]2[C@](C)(CO)[C@H](O)CC[C@@]2(C)[C@@H]1C/C=C1/C(=O)OC[C@@H]1O
inactive: Potency [1] | outcome [2] | Potency [6] | Potency [7] | Potency [10] | Potency [8] | Potency [9] | Potency (Es-2) | Potency (HeLa) | Potency (JEG-3) | Potency (OV90)

COc1cc(-c2cc(-c3ccc(N4CCNCC4)cc3)cnc2C)cc(OC)c1OC
active: Potency [3] 9.34 µM | Potency [4] 7.42 µM
-0.59: Z-AUC ([11]; measured here: PEO4 Z-AUC)
inactive: Potency [1] | outcome [2] | Potency [5] | Potency [6] | Potency [7] | Potency [10] | Potency [8] | Potency [9] | Z-AUC [11] -1.12 | Potency (C33A) | Potency (CASKI) | Potency (Es-2) | Potency (HeLa) | Potency (Hek293T) | Potency (JEG-3) | Potency (Tov-21-G) | Potency (Tov112D)
-0.592: Z-AUC [11, 12]

CN(CCCNC(=O)c1ccc2nc3c(c(Cl)c2c1)CCCC3)Cc1ccccc1
inactive: Potency [1] | Potency [5] | Potency [6] | Potency [7] | Potency [10] | Potency [8] | Potency [9] | Potency (C33A) | Potency (CASKI) | Potency (Es-2) | Potency (HeLa) | Potency (Hek293T) | Potency (JEG-3) | Potency (OV90) | Potency (Tov-21-G) | Potency (Tov112D)
active: Potency [3] 12.9 µM

CCC[C@@H](NC(=O)N1C(=O)C(CC)(CC)[C@@H]1Oc1ccc(C(=O)N2CCN(C)CC2)cc1)c1ccc2c(c1)OCO2
inactive: Potency [1] | outcome [2] | Potency [5] | Potency [6] | Potency [7] | Potency [8] | Potency [9] | Potency (C33A) | Potency (CASKI) | Potency (Es-2) | Potency (HeLa) | Potency (Hek293T) | Potency (JEG-3) | Potency (OV90) | Potency (Tov-21-G) | Potency (Tov112D)

CNc1ccc([N+](=O)[O-])cc1-n1cnc(-c2ccc(C(F)(F)F)cc2)c1
inactive: Potency [1] | Potency [5] | Potency [6] | Potency [7] | Potency [10] | Potency [8] | Potency [9] | Potency (C33A) | Potency (CASKI) | Potency (Es-2) | Potency (HeLa) | Potency (Hek293T) | Potency (JEG-3) | Potency (OV90) | Potency (Tov-21-G) | Potency (Tov112D)

Cc1[nH]c(/C=C2\C(=O)Nc3ccc(F)cc32)c(C)c1C(=O)NC[C@H](O)CN1CCOCC1
active: Potency [3] 6.49 µM and 9.34 µM | Potency [4] 6.49 µM and 10.5 µM
0.0211: Z-AUC ([11]; measured here: PEO4 Z-AUC)
0.846: Z-AUC [11, 12]
inactive: Potency [1] | outcome [2] | Potency [5] | Potency [6] | Potency [7] | Potency [9] | Z-AUC [11] -1.33 | Potency (C33A) | Potency (CASKI) | Potency (Hek293T) | Potency (JEG-3) | Potency (OV90) | Potency (Tov112D)

Cn1cc(-c2cnc3ccc4ccc(CS(=O)(=O)NCc5ccccn5)cc4c(=O)c3c2)cn1
-0.899: Z-AUC ([11]; measured here: PEO4 Z-AUC)
inactive: Potency [1] | Potency [5] | Potency [6] | Potency [7] | Potency [10] | Potency [8] | Potency [9] | Z-AUC [11] -1.05 | Potency (C33A) | Potency (CASKI) | Potency (Es-2) | Potency (HeLa) | Potency (Hek293T) | Potency (JEG-3) | Potency (OV90) | Potency (Tov-21-G)
-0.542: Z-AUC [11, 12]
active: Potency [3] 20.9 µM | Potency [4] 23 µM

CC[C@H](CO)Nc1nc(Nc2cccc(-c3ccccn3)c2)c2ncn(C(C)C)c2n1
inactive: Potency [1] | outcome [2] | Potency [5] | Potency [6] | Potency [7] | Potency [10] | Potency [8] | Potency (C33A) | Potency (CASKI) | Potency (Es-2) | Potency (HeLa) | Potency (Hek293T) | Potency (JEG-3) | Potency (Tov112D)
active: Potency [4] 16.3 µM

Cn1c(NC[C@@H](N)Cc2ccccc2)nc(-c2ccncc2)c(-c2ccc3ccccc3c2)c1=O
active: Potency [3] 18.6 µM | Potency [4] 26.3 µM
inactive: Potency [1] | outcome [2] | Potency [5] | Potency [6] | Potency [7] | Potency [10] | Potency [8] | Potency [9] | Z-AUC [11] -0.2 | Potency (C33A) | Potency (CASKI) | Potency (Es-2) | Potency (HeLa) | Potency (Hek293T) | Potency (JEG-3) | Potency (OV90) | Potency (Tov-21-G) | Potency (Tov112D)
0.932: Z-AUC ([11]; measured here: PEO4 Z-AUC)
0.768: Z-AUC [11, 12]

COc1cc([C@@H](CC(=O)O)c2ccc(C)c(CN3C[C@@H](C)Oc4ccccc4S3(=O)=O)c2)cc2nnn(C)c12
-0.282: Z-AUC ([11]; measured here: PEO4 Z-AUC)
0.171: Z-AUC [11, 12]
inactive: outcome [2] | Potency [3] | Potency [5] | Z-AUC [11] 1.24
